Bioassay records deposited in PubChem by National Center for Advancing Translational Sciences (NCATS).
Shown are actives, neighbours in structure and some others; about 2.9% of the full set was active somewhere.
D3 antag = antagonists of human D3 dopamine receptor; max response, negative = inhibition, %; P35462; AID 652054; D3R cells, DiscoveRx beta-arrestin luminescence, antagonist mode; stronger effect = lower value; 360,000 tested, 2.5% active; in the data active = max response below about -50%; inconclusive = no clear call, values can overlap the other calls; note: % is set by controls: 0 for no effect and ±100 for the full control effect
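Cells expressing the human receptor were seeded at 1500 cells/well, incubated overnight at 37 degrees C in 5% CO2, then exposed to library compounds with dopamine controls for 90 minutes at 37 degrees C before luminescent detection.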
mIDH1 inhibitor = blocks human mutant IDH1 R132H enzyme; Potency, µM (doses to about 76.6 µM), for the others: at the highest dose activity change, negative = inhibition, actives largely listed as inhibitors; O75874; 390,000 tested, 0.093% active; IDH1-R132H enzyme, NADPH consumption, diaphorase/resazurin fluorescence; note: potency is the fitted concentration of half-maximal effect; % is set by controls: 0 for no effect and ±100 for the full control effect; nearly all actives have a fitted effect of over 65% in size
Target sequence (O75874 whole entry R132H, stated change not applied): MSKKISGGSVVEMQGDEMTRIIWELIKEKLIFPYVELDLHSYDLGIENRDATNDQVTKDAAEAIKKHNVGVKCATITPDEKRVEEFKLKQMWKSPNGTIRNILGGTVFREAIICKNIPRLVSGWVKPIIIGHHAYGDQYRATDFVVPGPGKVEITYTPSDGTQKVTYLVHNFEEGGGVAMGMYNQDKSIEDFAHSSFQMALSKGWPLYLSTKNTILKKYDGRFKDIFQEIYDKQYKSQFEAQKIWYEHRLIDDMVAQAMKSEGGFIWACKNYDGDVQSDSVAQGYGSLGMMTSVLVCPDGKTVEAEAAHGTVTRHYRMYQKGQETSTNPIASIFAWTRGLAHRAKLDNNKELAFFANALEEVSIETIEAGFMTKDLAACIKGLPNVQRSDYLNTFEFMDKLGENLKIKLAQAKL
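IDH1-R132H (0.5 ug/mL) preincubated 30 min with compound, then NADPH (0.016 mM) and alpha-KG (2 mM) added; 80 min at RT, pH 7.5. Remaining NADPH coupled via diaphorase/resazurin to fluorescence (540/590 nm); concentration-response curves normalized to no-enzyme control.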
DRD3 agonist = activates the human D3 dopamine receptor. D3R DiscoveRx beta-arrestin cells, luminescence, 90 min. P35462. AID 652048. max activation, %. 410,000 tested, 0.58% active; in the data active = max activation above about 30%; note: 0% is about no effect
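Agonist mode: compounds and dopamine controls were applied to plated cells for 90 min at 37 degrees C after an overnight attachment at 1500 cells/well. Luminescent read-out followed 30 - 60 minutes at room temperature with DiscoveRx detection reagent.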
B2AR arrestin = recruits beta-arrestin to the human beta2-adrenergic receptor; P07550; beta-arrestin recruitment to beta2AR, cell-based reporter; Potency, µM (titrated, usually from 46.1 µM), inactives show at the highest dose activation, usual class: activators; 330,000 tested, 0.02% active; AID 492947;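 note: potency is the fitted concentration of half-maximal effect; 0% = DMSO controls and full agonism = EC100 isoproterenol or metaproterenol; nearly all actives have a fitted effect of over 65% in size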
a7 integrin act = activators of alpha7 integrin expression for muscular dystrophy; alpha7betagal myoblasts, beta-gal FDG fluorescence, 48 h; Potency, µM (top dose mostly 38.3 µM), without a hit: at the highest dose activation, usual class: activators; 350,000 tested, 0.064% active; AID 624291;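 note: potency is the fitted concentration of half-maximal effect; 100% = response of the positive control SU9516; nearly all actives have a fitted effect of over 60% in size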
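Alpha7betagal+/- myoblasts (passage 13) were plated 16-24 hr, then exposed to compounds (1:260 dilution of DMSO stock) for 48 hours at 37C. After MPER lysis, β-galactosidase reporter activity was read as FDG fluorescence (ex 480/em 540) after 30 minutes.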
An asterisk follows results filed as active; ? = inconclusive; . = no result shown; [ ] = another dose, or the depositor's remark. Unless noted, calls come from the whole dose curve; as a rule, active = well fitted curve in the direction sought with a large enough effect; inconclusive = small, poorly fitted or top-dose-only effect, or another doubt; inactive = no such curve, though single readings can be large; an effect the other way counts as inactive or inconclusive.

SMILES	D3 antag	mIDH1 inhibitor	DRD3 agonist	B2AR arrestin	a7 integrin act
O=c1c2oc3ccccc3c2n(Cc2ccccc2F)c(=O)n1Cc1ccccc1	.	0%	-1	.	.
Cc1cc(C)c2c(=O)cc(C(=O)NCc3ccccc3)oc2c1	-53*	2%	-46	0%	1%
S=C(NCCCN1CCOCC1)NN=C1c2ccccc2-c2ccccc21	-71*	0%	-18	.	-38%
CC(=O)Nc1ccc(CN2CCN(c3cccc(C(F)(F)F)c3)CC2)cc1	-92*	14%	-59	0%	-17%
COc1ccc2sc(N(CCN(C)C)C(=O)/C=C/c3cccs3)nc2c1	-86*	-5%	-17	0%	-58%
Cn1c(O)c(C2=c3ccccc3=NC2=O)sc1=Nc1ccc(Cl)cc1	-63*	1%	-1	-1%	-40%
CCc1c(C)sc2c1CCN(C(=O)Nc1ccc(F)c(Cl)c1)C2c1ccc(F)cc1 (configuration not stated)	.	-6%	0	.	.
Cc1ccc(CS(=O)(=O)c2ncc(Cl)c(C(=O)Nc3nnc(C(C)C)s3)n2)cc1	0	4%	-21	0%	-77%
Cc1ccc(CNC(=O)C2CCN(c3nc4ccc(C)cc4[nH]3)CC2)cc1	.	2%	-5	.	.
CCCCOc1ccc(NC(=O)CSc2nnnn2C)cc1	-113*	4%	-5	.	-7%
CC(=O)c1ccc(NC(=O)c2nc3ccccc3n(C)c2=O)cc1	.	-2%	1	.	.
COc1ccc(N2CCN(C(c3ccccc3OC)c3nnnn3C3CCCC3)CC2)cc1 (configuration not stated)	36	-2%	6	0%	-37%
COc1cnc(-c2ccccn2)nc1Oc1ccc(Cl)cc1	-73*	1%	-5	0%	-3%[7.66 µM]
CCCCC(=O)OCC(=O)[C@]1(O)Cc2c(O)c3c(c(O)c2[C@@H](O[C@H]2C[C@H](NC(=O)C(F)(F)F)[C@H](O)[C@H](C)O2)C1)C(=O)c1c(OC)cccc1C3=O	.	.	-7	.	.
COc1ccc(NC(=O)Nc2ccc(O)c3ccccc23)cc1	-27	7%	33*	.	-63%
CC(O)(c1ccccc1)c1nc(-c2cccc(C(=O)O)c2)cs1 (configuration not stated)	-10	.	-7	.	.
CC(C)Oc1ccc(C(=O)CCN2CCOCC2)cc1	-6	3%	-6	.	-45%
Cc1cccn2c(=O)c(/C=C(\C#N)c3nc4ccccc4n3C)c(Oc3ccc(Br)cc3)nc12	.	-7%	3	.	.
Cc1ccc(/C(C#N)=C\c2ccc(N3CCOCC3)o2)cc1	-65*	2%	-27	0%	-44%
Cc1cc(C)c(CN2CCCC(CNC(=O)c3ccc(F)cc3)C2)c(-n2cccn2)c1 (configuration not stated)	-17	9%	-6	-1%	-29%
COc1ccccc1/C=C/CN1CCCC(CCC(=O)NCc2ccc(F)c(F)c2)C1 (configuration not stated)	-66*	-12%	-18	0%	-8%
CCOC(=O)CCCCCC(=O)Nc1ccc2c(c1)C(=O)N([C@H](C)CO)C[C@@H](C)[C@H](CN(C)S(=O)(=O)c1cn(C)cn1)O2	23	0%	47*	0%	11%
NC(=O)c1cccc(Nc2nc(C(N)COCc3ccccc3)cs2)n1 (configuration not stated)	-65*	.	-2	.	.
CC(=O)Nc1cccc(NC(=O)CSc2nnc(NC(=O)C3CC3)s2)c1	5	-2%	2	-2%	28%
CCCCSc1nnc2c(n1)OC(c1ccc(Br)s1)Nc1ccccc1-2 (configuration not stated)	.	-6%	-6	.	.
SMILES	D3 antag	mIDH1 inhibitor	DRD3 agonist	B2AR arrestin	a7 integrin act
Cc1cc2nc3c(=O)n(C)c(=O)n(C)c3nc2cc1N=CN(C)C	.	20%	3	.	.
CC(C)(C)N(Cc1cc2ccccc2[nH]c1=O)C(=O)c1cccc([N+](=O)[O-])c1	-17	7%	47*	0%	?
Cc1ccc(S(=O)(=O)N/N=C\c2cc([N+](=O)[O-])ccc2Cl)cc1	-63*	7%	-13	0%	-6%
C(=Cc1cccnc1)c1ccncc1	19	3%	14	.	0%
CC(=O)c1cccc(NC(=O)C(CC(C)C)NS(=O)(=O)c2ccc3c(c2)CCN3C(C)=O)c1 (configuration not stated)	.	0%	-4	.	.
O=C(CCN1C(=O)COc2ccccc21)NCCN1CCN(c2cccc(Cl)c2)CC1	-69*	-1%	-31	0%	-44%
C=C(CC[C@@H](O)C(C)(C)O)[C@H]1CC[C@]2(C)[C@@H]1CCC1[C@@]3(C)CCC(=O)C(C)(C)C3CC[C@]12C (some centres not stated)	19	-17%	43*	0%	15%
CCc1ccc(-n2nc(CO)c(C(=O)NCCCc3ccccc3)n2)cc1	.	8%	0	.	.
O=C(c1ccccc1)c1ccc(OCCCCN2CCCCC2)cc1	-87*	7%	-4	0%	-13%
COc1ccc(NC2=Nc3ccccc3N3C2=Nc2c(c(C)nn2-c2ccc(C)cc2)C3c2cccnc2)cc1 (configuration not stated)	15	0%	5	0%	2%
CCC12CN3CC(C)(CN(C1)C3c1c[nH]c3ccccc13)C2=O (configuration not stated)	.	1%	5	.	.
Cc1cc(C)c2c(-n3cccc3)c(C(=O)NCCCN3CCCCC3)sc2n1	.	12%	-35	.	.
CCOC(=O)/C(C#N)=C1/SC(CC)C(=O)N1c1ccc(C)cc1 (configuration not stated)	-57*	2%	11	0%	9%
c1ccc(COCCN2CCN(CCOCc3ccccc3)CC2)cc1	-69*	2%	5	-1%	3%
COc1ccc(C(C)=O)cc1CSC(=N)N	-54*	-2%	-5	-1%	-6%
O=C(COc1ccccc1)Nc1nnc(SCc2cc(=O)c3ccccc3[nH]2)s1	.	16%	14	.	.
COCCNc1nc2cc(-c3ccc(C)cc3)sc2c(=O)n1C	3	.	-10	.	.
COc1ccc(-c2nc(C(=O)NCC3CCCO3)cc3c2[nH]c2ccccc23)cc1 (configuration not stated)	69	-4%	34*	14%	-16%
O=C(NCCN1CCN(c2cccc(Cl)c2)CC1)Nc1ccccc1C(F)(F)F	.	-9%	-18	.	.
COc1ccccc1NC(=O)C1=C(C)Nc2c(C(=O)Nc3ccc(F)cc3)cnn2C1c1cccc([N+](=O)[O-])c1 (configuration not stated)	.	-4%	-5	.	.
Cc1cccc(C)c1C(O)c1ncc(-c2ccc(Cl)cc2)[nH]1 (configuration not stated)	7	.	2	.	.
Clc1cccc(CN2CCc3c([nH]c4ccccc34)C2)c1	-59*	0%	-21	0%	-45%
CNC(=S)NNC(=O)CCn1nc(C)c(Br)c1C	?	7%	-23	.	13%[7.66 µM]
